A selection: hits, their analogues and other compounds. The true share with any hit is near 2.4%.
TMEM16A act = activators or potentiators of mouse TMEM16A chloride channel; Q8BHY3; HEK293 TMEM16A/YFP-H148Q/I152L, iodide quench fluorescence; active compounds read low; B-score at 10 µM; 340,000 tested, 0.3% active; AID 623877;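 active = fluorescence-ratio B-score plate-corrected deviation score at least 3 library SD below zero, with starting fluorescence score within 5 deviations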;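 also: channel opened by trigger with iodide after compound preincubation; score built on the fluorescence ratio of max minus min over baseline; more negative score means more quench and so TMEM16A activation or potentiation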
CHT inh = inhibits the human high affinity choline transporter. Q9GZV3. CHT-expressing cells, membrane potential dye, choline response; active compounds read low. B-score at 10 µM. 310,000 tested, 0.86% active;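 active = B-score over 3 SD under the library average, and starting fluorescence ratio not unusually high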;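 also: choline stimulus applied at its EC90 after an EC20 pre-addition; B-score computed on integrated fluorescence ratio after choline addition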
ANO1 block = blocks the mouse calcium-activated chloride channel TMEM16A. Q8BHY3. HEK293 TMEM16A/YFP iodide influx fluorescence, ionomycin. normalized B-score (activity score, 25-100; higher = stronger inhibition) at 10 µM. 310,000 tested, 1.2% active;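 active = ratio plate-corrected score three or more library SD toward inhibition, starting fluorescence score within five deviations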;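 also: score derived from kinetic fluorescence span divided by baseline fluorescence per well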
CHT allo act = human CHT allosteric activation | CHT-expressing cells, membrane potential dye, choline EC20; active compounds read high; LV-AA mutant CHT in HEK293 cells | B-score at 10 µM | 310,000 tested, 0.49% active | AID 488977;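 active = initial fluorescence not abnormally high and integrated response B-score, plate-corrected, over 3 SD above library mean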
TMEM16A reconf = reconfirmed blocker of mouse TMEM16A calcium-activated chloride channel; shares compounds with ANO1 block; HEK293 TMEM16A/YFP-H148Q, iodide quench fluorescence; ionomycin added to raise cell calcium; inhibition, % at 10 µM; AID 652189; 2,300 tested, 39% active;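 active = mean duplicate percent inhibition, scaled so buffer wells are 0 and the reference blocker 100, over three buffer SD above buffer mean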
HEK293 Ca mobil = calcium mobilization counter-screen hit for TMEM16A inhibitor series; shares compounds with ANO1 block; TMEM16A/YFP HEK293, Fluo4 calcium mobilization; calcium response (% of ionomycin), % at 10 µM; 2,300 tested, 2% active; AID 652231;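 active = duplicate-averaged calcium signal over 20% of the ionomycin maximum, relative to buffer baseline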;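 also: each well's signal is peak minus trough fluorescence divided by its pre-addition baseline; 0% = buffer wells and 100% = ionomycin wells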
YFP-HEK293 quench = parental YFP-HEK293 iodide quench counter-screen activity | shares compounds with ANO1 block | ionomycin | YFP ratio F(max-min)/F0 at 10 µM | 2,300 tested, under 10 active | AID 652233;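 active = yellow fluorescent protein signal ratio exceeding the buffer control mean by over 5 SD of those controls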;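 also: ratio is mean of duplicate wells from kinetic YFP trace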
ClC-1 inh = selectivity of TMEM16A inhibitors: inhibition of rat ClC-1 chloride channel | shares compounds with ANO1 block | CHO ClC-1-YFP, iodide influx fluorescence quench; iodide control reads 0, buffer control 100 | ratio percent, % at 10 µM | 2,300 tested, under 10 active;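 active = duplicate-mean ratio percent above the mean of iodide-only control wells, which defines zero, plus 5 of their SD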;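 also: higher percent means stronger block of ClC-1 iodide influx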
* = called active by the depositor; i = inactive; . = not tested or not shown; ! = not confirmed by another sample.

SMILES	TMEM16A act	CHT inh	ANO1 block	CHT allo act	TMEM16A reconf	HEK293 Ca mobil	YFP-HEK293 quench	ClC-1 inh
COc1ccc(Cc2nc(-c3ccc(-n4cccc4)cc3)no2)cc1	i	i	i	i	.	.	.	.
COc1ccccc1-c1ccc(SCc2ccc(F)cc2)nn1	i	i	100*	i	i	i	-0.991	-13.5
Cc1ccc(Cl)cc1N1CCN(C(=O)c2cc3c(=O)[nH]c4ccccc4c3n2C)CC1	i	i	25*	i	37.5%*	i	-0.975	-31.5
NNC(=O)c1ccc(COc2ccc3c(c2)CCC3)cc1	i	i	i	i	.	.	.	.
CCN(Cc1ccccc1)C(=O)COC(=O)c1cc(Cl)nc(Cl)c1	i	i	i	i	.	.	.	.
Cc1cc2oc(=O)cc(Cn3ccnc3)c2cc1Cl	i	i	i	i	.	.	.	.
CCC(=O)N/N=C/c1ccc(-c2ccc([N+](=O)[O-])cc2)o1	i	i	i	i	.	.	.	.
NC(=O)c1ccsc1NC(=O)COc1ccccc1	i	i	25*	i	i	i	-0.898	-9.0
COC(=O)c1ccccc1NC(=O)C1CCN(c2ncnc3c2nc2n3CCCCC2)CC1	i	i	100*	i	i	i	-1.06	-8.0
CC(=O)c1cccc(NC(=O)C(C)OC(=O)c2cccc(-n3cnnn3)c2)c1 (stereo unspecified)	i	i	i	i	.	.	.	.
O=c1cc[nH]c2ccc(OC(F)(F)F)cc12	i	i	i	i	.	.	.	.
CCOC(=O)C1CCN(S(=O)(=O)C(F)(F)c2nc3ccccc3s2)CC1	i	i	100*	i	29.5%*	i	-0.945	-11.0
COc1cc(C(c2nnnn2C2CCCC2)N2CCN(C(=O)c3ccco3)CC2)cc(OC)c1OC (stereo unspecified)	i	i	i	i	.	.	.	.
COC(=O)c1cc(COc2ccc3oc(C)c(C(=O)OC)c3c2)c(C)o1	i	i	100*	i	i	i	-1.22	-11.0
CCOCC(=O)Nc1ccc([N+](=O)[O-])cc1Cl	i	i	i	i	.	.	.	.
CC(Cc1cccs1)NC(=S)Nc1ccc(Cl)cc1 (stereo unspecified)	i	i	25*	i	38.0%*	i	-1.17	-15.0
COc1ccc(NC(=O)c2ccc(Cc3ccc(C)cc3)o2)cc1	i	i	25*	i	i	i	-1.23	6.0
CC1CCC2(CC1)NC(=O)N(NC(=O)CCc1c[nH]c3ccccc13)C2=O (stereo unspecified)	i	.	.	.	.	.	.	.
COc1ccc(CNC(=O)C2CC(c3cccc(OC)c3)=NO2)cc1 (stereo unspecified)	i	i	i	i	.	.	.	.
COC(=O)c1ccc(NC(=O)CCN2CCCCC2)cc1	i	i	25*!	i	i	i	-0.887	-22.0
COc1cccc(CN(C(=O)c2cnccn2)C(C(=O)NC2CCCCC2)c2cc(OC)c(OC)c(OC)c2)c1 (stereo unspecified)	i	i	i	i	.	.	.	.
O=C(NNS(=O)(=O)c1ccc([N+](=O)[O-])cc1)c1ccccc1	i	.	.	.	.	.	.	.
Cc1ccc(OCCSc2ncnc3nc[nH]c23)cc1	i	i	25*	i	i	i	-1.07	-11.5
N#Cc1nc(-c2ccccc2Cl)oc1N1CCCCC1	i	i	25*	i	i	i	-1.02	-7.0
CCOc1ccc(CN2CCC(n3nccc3NC(=O)CCCc3ccccc3)CC2)cc1	i	i	25*	i	i	i	-0.976	-2.0
Oc1ccccc1-c1nc(NCc2ccccc2)c2ccccc2n1	i	i	i	i	.	.	.	.
